Source: article PMC7862700, “An all-to-all approach to the identification of sequence-specific readers for epigenetic DNA modifications on cytosine”

Legend:
Assay in all cases: DAPPL (digital affinity profiling via proximity ligation, sequencing); 10 mM Tris-HCl pH 7.5, 50 mM NaCl, 1 mM DTT, 4% glycerol, room temperature, 30 min; GST-TFs on glutathione beads, 16-mer random dsDNA library, 0.1% formaldehyde crosslink after washing; high values mean tight binding
FLI1 = target: T1, FLI1 (Homo sapiens, UniProt Q01543 1-452); conditions: protein: recombinant; tags: N-terminal GST; dsDNA, one strand shown
T1 sequence: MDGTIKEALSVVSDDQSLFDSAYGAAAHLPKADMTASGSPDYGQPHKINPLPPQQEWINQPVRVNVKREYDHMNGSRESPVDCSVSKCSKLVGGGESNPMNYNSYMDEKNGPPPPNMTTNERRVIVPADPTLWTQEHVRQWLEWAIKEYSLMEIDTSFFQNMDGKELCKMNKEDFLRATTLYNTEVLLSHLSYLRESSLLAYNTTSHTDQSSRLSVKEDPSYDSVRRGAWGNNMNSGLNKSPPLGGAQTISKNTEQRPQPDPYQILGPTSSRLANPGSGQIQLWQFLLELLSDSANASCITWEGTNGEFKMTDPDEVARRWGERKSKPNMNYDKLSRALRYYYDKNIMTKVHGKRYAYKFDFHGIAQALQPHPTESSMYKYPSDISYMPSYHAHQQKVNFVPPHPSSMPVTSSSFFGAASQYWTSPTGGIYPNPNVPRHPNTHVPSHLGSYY
How it was run: (§1)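 Binding signal is each hexamer's read frequency for a factor divided by its frequency in the tag-only sample. The factors were GST-fused human transcription factors from yeast, captured on glutathione beads, DNA-barcoded and pooled with that sample. Pools were incubated with 200 nmole of a random double-stranded 16-mer DNA library in Tris/NaCl/DTT/glycerol buffer at room temperature for 30 min, then washed, crosslinked with 0.1% formaldehyde, proximity-ligated with BsaI/T4 ligase (1 h, 37 °C), PCR-amplified and sequenced on an Illumina NextSeq500.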

ELK1 = target: T2, ELK1 (Homo sapiens, UniProt P19419 1-428); conditions: protein: recombinant; tags: N-terminal GST; dsDNA, one strand shown
T2 sequence: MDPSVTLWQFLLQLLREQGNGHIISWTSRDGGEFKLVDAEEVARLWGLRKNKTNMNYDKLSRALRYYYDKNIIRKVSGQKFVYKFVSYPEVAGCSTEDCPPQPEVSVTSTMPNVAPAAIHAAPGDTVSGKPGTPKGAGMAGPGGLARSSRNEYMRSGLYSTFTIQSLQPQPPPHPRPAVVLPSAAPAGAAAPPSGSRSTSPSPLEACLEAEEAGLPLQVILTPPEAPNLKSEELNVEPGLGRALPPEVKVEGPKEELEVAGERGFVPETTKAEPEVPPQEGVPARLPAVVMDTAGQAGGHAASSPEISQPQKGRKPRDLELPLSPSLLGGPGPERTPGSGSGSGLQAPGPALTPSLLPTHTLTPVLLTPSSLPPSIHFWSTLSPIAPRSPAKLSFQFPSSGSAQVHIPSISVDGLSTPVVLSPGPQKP
How it was run: as §1

GABPA = target: T3, GABPA (Homo sapiens, UniProt Q06546 1-454); conditions: protein: recombinant; tags: N-terminal GST; dsDNA, one strand shown
T3 sequence: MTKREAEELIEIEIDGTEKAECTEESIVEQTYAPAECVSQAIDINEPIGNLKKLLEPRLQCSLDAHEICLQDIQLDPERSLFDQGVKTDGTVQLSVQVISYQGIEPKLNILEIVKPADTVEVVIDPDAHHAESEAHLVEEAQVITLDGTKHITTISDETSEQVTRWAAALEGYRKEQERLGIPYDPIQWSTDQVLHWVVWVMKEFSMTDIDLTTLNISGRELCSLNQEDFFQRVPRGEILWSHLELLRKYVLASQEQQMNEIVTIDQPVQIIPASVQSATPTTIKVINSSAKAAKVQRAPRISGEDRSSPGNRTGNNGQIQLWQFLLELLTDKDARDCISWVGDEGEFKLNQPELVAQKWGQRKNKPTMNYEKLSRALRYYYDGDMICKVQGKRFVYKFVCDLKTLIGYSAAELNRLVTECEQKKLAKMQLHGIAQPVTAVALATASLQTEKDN
How it was run: as §1

ERG = target: T4, ERG (Homo sapiens, UniProt P11308 1-479); conditions: protein: recombinant; tags: N-terminal GST; dsDNA, one strand shown
T4 sequence: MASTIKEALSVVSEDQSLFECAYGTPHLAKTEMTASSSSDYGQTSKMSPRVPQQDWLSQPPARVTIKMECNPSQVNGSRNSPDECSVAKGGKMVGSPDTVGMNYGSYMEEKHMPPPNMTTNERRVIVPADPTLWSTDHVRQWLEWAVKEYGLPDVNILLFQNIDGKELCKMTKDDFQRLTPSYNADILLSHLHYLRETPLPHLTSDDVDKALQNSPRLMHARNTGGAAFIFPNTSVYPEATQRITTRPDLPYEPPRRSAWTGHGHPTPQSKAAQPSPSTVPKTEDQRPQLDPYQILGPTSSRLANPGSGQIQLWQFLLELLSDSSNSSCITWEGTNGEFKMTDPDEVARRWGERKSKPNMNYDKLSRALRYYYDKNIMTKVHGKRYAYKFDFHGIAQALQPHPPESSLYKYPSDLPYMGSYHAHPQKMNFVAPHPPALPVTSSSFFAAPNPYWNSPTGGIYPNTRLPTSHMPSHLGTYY
How it was run: as §1

ELF1 = ELF1 (Homo sapiens, UniProt P32519 1-619); conditions: protein: recombinant; tags: N-terminal GST; dsDNA, one strand shown
ELF1, sequence (P32519 whole entry): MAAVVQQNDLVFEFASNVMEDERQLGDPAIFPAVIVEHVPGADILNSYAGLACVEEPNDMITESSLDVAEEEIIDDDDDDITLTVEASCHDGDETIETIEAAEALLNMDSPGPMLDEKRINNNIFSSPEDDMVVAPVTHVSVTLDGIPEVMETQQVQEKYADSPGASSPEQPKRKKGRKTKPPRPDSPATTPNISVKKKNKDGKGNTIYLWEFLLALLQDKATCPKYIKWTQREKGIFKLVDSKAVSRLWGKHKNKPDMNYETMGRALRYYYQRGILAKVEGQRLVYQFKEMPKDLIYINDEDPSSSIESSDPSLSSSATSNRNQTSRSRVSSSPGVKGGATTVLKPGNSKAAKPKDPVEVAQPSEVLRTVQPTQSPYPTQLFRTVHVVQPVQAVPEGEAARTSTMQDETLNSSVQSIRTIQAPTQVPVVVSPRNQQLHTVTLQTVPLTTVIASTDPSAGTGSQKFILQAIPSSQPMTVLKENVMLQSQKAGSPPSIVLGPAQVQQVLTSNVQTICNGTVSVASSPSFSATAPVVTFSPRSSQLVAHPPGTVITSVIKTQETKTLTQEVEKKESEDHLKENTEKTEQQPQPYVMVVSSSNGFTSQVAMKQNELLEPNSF
How it was run: as §1

EHF = target: T5, EHF (Homo sapiens, UniProt Q9NZC4 1-300); conditions: protein: recombinant; tags: N-terminal GST; dsDNA, one strand shown
T5 sequence: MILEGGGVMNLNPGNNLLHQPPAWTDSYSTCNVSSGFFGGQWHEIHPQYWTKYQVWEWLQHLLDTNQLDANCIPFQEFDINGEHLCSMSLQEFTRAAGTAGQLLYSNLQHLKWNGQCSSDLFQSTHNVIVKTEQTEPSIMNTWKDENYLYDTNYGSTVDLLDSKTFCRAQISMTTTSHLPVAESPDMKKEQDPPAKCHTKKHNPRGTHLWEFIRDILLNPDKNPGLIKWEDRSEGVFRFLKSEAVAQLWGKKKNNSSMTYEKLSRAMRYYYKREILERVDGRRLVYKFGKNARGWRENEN
How it was run: as §1

SPI1 = SPI1 (Homo sapiens, UniProt P17947 1-270); conditions: protein: recombinant; tags: N-terminal GST; dsDNA, one strand shown
How it was run: as §1

SPIB = SPIB (Homo sapiens, UniProt Q01892 1-262); conditions: protein: recombinant; tags: N-terminal GST; dsDNA, one strand shown
SPIB, sequence (Q01892 whole entry): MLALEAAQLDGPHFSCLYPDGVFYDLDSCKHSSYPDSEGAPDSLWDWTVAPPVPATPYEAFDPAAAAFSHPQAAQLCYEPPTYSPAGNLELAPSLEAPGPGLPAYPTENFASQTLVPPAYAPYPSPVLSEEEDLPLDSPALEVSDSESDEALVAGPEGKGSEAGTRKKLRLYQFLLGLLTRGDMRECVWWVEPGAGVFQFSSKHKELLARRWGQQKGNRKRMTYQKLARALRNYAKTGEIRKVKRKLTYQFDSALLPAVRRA
How it was run: as §1

ELK3 = target: T6, ELK3 (Homo sapiens, UniProt P41970 1-407); conditions: protein: recombinant; tags: N-terminal GST; dsDNA, one strand shown
T6 sequence: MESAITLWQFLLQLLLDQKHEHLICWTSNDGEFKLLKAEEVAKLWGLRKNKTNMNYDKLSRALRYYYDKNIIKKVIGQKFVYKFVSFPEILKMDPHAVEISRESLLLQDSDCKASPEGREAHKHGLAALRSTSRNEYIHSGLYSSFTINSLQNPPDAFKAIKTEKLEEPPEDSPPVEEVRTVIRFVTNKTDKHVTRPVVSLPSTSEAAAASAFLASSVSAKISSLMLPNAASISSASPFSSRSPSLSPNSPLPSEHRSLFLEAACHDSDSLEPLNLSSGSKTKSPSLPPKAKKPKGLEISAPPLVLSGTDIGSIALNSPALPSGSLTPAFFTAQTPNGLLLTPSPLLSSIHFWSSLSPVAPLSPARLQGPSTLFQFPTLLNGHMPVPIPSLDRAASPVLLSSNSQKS
How it was run: as §1

FEV = target: T7, FEV (Homo sapiens, UniProt Q99581 1-238); conditions: protein: recombinant; tags: N-terminal GST; dsDNA, one strand shown
T7 sequence: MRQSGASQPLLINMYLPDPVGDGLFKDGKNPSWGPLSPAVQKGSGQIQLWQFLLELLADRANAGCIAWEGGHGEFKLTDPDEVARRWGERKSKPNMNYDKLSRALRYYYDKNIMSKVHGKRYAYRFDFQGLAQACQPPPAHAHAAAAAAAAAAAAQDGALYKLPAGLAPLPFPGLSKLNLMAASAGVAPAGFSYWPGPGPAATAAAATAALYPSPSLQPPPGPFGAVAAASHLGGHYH
How it was run: as §1

ETV5 = ETV5 (Homo sapiens, UniProt P41161 1-510); conditions: protein: recombinant; tags: N-terminal GST; dsDNA, one strand shown
ETV5, sequence (P41161 whole entry): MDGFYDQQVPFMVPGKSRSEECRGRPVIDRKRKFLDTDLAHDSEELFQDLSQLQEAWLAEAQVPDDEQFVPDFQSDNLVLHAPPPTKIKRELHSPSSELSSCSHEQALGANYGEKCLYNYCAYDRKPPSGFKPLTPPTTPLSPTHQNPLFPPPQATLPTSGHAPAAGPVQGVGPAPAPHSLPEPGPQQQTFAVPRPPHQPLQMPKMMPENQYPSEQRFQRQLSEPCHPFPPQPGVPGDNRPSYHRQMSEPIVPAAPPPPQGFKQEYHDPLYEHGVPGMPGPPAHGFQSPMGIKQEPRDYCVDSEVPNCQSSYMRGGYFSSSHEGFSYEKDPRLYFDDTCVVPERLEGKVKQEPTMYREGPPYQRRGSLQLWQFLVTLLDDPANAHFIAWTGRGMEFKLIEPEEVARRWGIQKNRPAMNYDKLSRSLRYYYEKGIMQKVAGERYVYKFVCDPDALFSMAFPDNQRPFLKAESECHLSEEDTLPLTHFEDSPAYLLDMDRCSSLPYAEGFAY
How it was run: as §1

HSF1 = HSF1 (Homo sapiens, UniProt Q00613 1-529); conditions: protein: recombinant; tags: N-terminal GST; chain copies: 3; dsDNA, one strand shown
HSF1, sequence (Q00613 whole entry): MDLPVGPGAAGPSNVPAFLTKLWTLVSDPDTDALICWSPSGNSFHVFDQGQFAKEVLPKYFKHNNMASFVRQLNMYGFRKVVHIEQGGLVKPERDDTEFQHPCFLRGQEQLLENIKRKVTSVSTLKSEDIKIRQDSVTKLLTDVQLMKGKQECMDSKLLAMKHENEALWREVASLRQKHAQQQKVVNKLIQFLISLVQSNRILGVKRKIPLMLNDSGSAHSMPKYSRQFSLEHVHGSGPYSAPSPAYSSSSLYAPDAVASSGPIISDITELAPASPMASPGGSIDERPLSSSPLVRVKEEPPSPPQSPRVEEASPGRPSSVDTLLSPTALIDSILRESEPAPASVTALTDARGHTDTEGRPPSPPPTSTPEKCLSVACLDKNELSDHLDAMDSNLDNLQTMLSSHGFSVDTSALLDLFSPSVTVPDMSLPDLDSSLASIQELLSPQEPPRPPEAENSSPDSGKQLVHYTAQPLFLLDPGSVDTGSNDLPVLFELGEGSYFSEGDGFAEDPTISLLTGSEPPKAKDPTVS
How it was run: as §1

SPIC = target: T8, SPIC (Homo sapiens, UniProt Q8N5J4 1-248); conditions: protein: recombinant; tags: N-terminal GST; dsDNA, one strand shown
T8 sequence: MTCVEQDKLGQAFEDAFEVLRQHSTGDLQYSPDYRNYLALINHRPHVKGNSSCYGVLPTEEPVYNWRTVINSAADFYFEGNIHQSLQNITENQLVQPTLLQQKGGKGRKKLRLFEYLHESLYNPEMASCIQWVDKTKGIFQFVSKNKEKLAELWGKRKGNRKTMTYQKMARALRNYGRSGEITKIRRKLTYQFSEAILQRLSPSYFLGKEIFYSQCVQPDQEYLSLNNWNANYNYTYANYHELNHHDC
How it was run: as §1

ELF4 = ELF4 (Homo sapiens, UniProt Q99607 1-663); conditions: protein: recombinant; tags: N-terminal GST; dsDNA, one strand shown
ELF4, sequence (Q99607 whole entry): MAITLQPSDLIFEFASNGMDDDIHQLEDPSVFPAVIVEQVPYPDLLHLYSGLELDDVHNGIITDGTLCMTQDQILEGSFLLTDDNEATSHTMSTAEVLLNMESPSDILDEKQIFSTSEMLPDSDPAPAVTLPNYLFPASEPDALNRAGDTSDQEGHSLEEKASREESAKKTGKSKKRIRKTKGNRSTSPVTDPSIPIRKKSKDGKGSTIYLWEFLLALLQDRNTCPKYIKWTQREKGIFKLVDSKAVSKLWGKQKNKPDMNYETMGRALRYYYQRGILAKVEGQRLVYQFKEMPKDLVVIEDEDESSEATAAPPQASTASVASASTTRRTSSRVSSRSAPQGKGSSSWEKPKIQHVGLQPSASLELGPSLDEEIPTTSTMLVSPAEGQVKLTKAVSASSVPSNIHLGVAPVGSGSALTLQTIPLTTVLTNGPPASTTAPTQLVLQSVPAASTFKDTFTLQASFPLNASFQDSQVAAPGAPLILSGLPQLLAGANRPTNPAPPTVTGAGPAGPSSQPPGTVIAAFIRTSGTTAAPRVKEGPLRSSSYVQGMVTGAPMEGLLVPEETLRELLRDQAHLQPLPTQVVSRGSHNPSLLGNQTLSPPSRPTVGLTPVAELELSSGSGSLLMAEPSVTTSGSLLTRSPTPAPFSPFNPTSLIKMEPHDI
How it was run: as §1

ELK4 = target: T9, ELK4 (Homo sapiens, UniProt P28324-2 1-405); conditions: protein: recombinant; tags: N-terminal GST; dsDNA, one strand shown
T9 sequence: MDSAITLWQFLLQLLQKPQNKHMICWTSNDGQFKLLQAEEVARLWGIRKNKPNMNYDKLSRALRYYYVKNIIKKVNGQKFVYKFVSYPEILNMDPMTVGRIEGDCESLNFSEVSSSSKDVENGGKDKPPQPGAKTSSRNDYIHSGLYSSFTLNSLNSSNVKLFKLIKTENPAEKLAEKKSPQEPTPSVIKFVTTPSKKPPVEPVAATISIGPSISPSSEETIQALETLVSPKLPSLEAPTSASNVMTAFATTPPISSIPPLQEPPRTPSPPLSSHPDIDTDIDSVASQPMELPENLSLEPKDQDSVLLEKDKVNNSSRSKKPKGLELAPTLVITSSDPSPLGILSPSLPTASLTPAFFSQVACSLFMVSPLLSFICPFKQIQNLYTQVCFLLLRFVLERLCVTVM
How it was run: as §1

ETV2 = target: T10, ETV2 (Homo sapiens, UniProt O00321 1-342); conditions: protein: recombinant; tags: N-terminal GST; dsDNA, one strand shown
T10 sequence: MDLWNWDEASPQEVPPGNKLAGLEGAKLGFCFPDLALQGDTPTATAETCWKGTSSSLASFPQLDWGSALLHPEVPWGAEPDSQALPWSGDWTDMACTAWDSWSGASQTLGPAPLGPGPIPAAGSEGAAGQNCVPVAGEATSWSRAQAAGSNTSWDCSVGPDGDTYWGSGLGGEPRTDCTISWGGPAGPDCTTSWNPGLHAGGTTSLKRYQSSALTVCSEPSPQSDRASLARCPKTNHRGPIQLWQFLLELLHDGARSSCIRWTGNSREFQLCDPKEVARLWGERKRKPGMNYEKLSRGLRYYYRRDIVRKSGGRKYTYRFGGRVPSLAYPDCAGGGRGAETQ
How it was run: as §1

ELF3 = target: T11, ELF3 (Homo sapiens, UniProt P78545 1-371); conditions: protein: recombinant; tags: N-terminal GST; dsDNA, one strand shown
T11 sequence: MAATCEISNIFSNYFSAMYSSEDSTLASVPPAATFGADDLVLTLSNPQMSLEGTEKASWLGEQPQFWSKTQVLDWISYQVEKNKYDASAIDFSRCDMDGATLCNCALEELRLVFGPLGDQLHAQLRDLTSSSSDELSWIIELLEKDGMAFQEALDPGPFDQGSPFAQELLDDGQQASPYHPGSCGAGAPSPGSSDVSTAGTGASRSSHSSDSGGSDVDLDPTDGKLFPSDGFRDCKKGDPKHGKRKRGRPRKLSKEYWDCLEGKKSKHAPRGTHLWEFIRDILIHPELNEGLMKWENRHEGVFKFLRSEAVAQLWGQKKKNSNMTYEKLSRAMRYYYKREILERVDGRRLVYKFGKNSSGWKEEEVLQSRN
How it was run: as §1

CRX = CRX (Homo sapiens, UniProt O43186 1-299); conditions: protein: recombinant; tags: N-terminal GST; dsDNA, one strand shown
CRX, sequence (O43186 whole entry): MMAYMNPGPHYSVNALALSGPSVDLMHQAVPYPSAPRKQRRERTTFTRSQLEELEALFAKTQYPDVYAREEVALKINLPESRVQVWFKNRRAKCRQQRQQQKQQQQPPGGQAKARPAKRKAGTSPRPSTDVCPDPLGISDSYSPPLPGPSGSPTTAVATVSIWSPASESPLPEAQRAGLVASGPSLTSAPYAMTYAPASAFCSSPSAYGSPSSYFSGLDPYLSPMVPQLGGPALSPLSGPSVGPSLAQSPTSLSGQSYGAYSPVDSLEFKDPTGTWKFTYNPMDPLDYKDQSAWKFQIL
How it was run: as §1

ETV1 = ETV1 (Homo sapiens, UniProt P50549 1-477); conditions: protein: recombinant; tags: N-terminal GST; dsDNA, one strand shown
ETV1, sequence (P50549 whole entry): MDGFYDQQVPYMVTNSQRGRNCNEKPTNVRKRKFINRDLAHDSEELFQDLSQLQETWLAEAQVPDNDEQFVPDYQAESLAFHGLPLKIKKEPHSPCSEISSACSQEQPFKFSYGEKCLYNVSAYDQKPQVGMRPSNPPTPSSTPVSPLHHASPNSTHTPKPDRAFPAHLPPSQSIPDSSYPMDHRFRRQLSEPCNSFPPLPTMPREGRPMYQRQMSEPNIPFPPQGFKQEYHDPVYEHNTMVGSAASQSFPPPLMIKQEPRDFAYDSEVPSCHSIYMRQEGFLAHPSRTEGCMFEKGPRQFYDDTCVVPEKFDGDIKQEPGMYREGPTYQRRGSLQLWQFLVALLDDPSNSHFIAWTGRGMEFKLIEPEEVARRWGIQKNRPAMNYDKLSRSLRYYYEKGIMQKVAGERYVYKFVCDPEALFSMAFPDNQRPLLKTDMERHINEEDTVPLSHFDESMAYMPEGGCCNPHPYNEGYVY
How it was run: as §1

Sequence: CACTTG
- binding signal (FLI1): 1.36 fold enrichment (6-mer frequency, TF over GST control)
- binding signal (ELK1): 1.48 fold enrichment (6-mer frequency, TF over GST control)
- binding signal (GABPA): 1.32 fold enrichment (6-mer frequency, TF over GST control)
- binding signal (ERG): 1.37 fold enrichment (6-mer frequency, TF over GST control)
- binding signal (ELF1): 1.33 fold enrichment (6-mer frequency, TF over GST control)
- binding signal (EHF): 1.36 fold enrichment (6-mer frequency, TF over GST control)
- binding signal (SPI1): 1.39 fold enrichment (6-mer frequency, TF over GST control)
- binding signal (SPIB): 1.3 fold enrichment (6-mer frequency, TF over GST control)
- binding signal (ELK3): 1.26 fold enrichment (6-mer frequency, TF over GST control)
- binding signal (FEV): 1.33 fold enrichment (6-mer frequency, TF over GST control)
- binding signal (ETV5): 1.41 fold enrichment (6-mer frequency, TF over GST control)
- binding signal (HSF1): 1.12 fold enrichment (6-mer frequency, TF over GST control)
- binding signal (SPIC): 1.12 fold enrichment (6-mer frequency, TF over GST control)
- binding signal (ELF4): 1.45 fold enrichment (6-mer frequency, TF over GST control)
- binding signal (ELK4): 1.43 fold enrichment (6-mer frequency, TF over GST control)
- binding signal (ETV2): 1.36 fold enrichment (6-mer frequency, TF over GST control)
- binding signal (ELF3): 1.41 fold enrichment (6-mer frequency, TF over GST control)
- binding signal (CRX): 1.1 fold enrichment (6-mer frequency, TF over GST control)
- binding signal (ETV1): 1.36 fold enrichment (6-mer frequency, TF over GST control)
